Results as given in ChEMBL document CHEMBL1961873, “Compounds: GSK PKIS; Assays: Nanosyn kinase panel” (2012).

The molecules below were run against Proto-oncogene tyrosine-protein kinase Src (Homo sapiens) (UniProt P12931). Conditions: at 0.1 µM.
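Also: values are averaged inhibition of Src, tested against the GSK PKIS kinase inhibitor set.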

Sequence of Proto-oncogene tyrosine-protein kinase Src (Homo sapiens) (P12931 2-536 limits assumed): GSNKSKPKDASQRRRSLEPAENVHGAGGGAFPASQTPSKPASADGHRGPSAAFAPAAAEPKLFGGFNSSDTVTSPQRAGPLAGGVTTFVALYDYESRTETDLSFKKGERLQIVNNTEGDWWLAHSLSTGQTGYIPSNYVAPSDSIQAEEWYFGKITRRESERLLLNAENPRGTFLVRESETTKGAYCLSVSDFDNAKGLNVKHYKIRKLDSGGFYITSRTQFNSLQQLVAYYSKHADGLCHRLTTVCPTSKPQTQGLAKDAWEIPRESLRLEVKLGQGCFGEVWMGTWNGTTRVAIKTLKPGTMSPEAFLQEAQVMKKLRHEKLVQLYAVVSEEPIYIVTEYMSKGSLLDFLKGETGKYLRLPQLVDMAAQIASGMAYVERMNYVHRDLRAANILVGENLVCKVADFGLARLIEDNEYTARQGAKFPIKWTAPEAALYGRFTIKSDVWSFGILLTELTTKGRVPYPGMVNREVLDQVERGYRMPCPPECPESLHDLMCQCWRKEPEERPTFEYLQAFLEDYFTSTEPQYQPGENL

Row | SMILES | inhibition [%]
1 | [O-][S+]1CCN(Cc2ccc(-c3ccc4ncnc(Nc5ccc(OCc6ccccc6)c(Cl)c5)c4c3)o2)CC1 | 1.76
2 | C[C@@H](Oc1cc(-n2cnc3ccc(OC[C@@H](O)CO)cc32)sc1C(N)=O)c1ccccc1Cl | 3.67
3 | OCc1ccc(-c2nc(-c3ccccn3)c(-c3ccc4c(c3)OCO4)[nH]2)cc1 | -0.99
4 | NS(=O)(=O)c1ccc(Nc2cc(-c3cccc(O)c3)n[nH]2)cc1 | 3.91
5 | Nc1ccc(C#Cc2cncnc2Nc2ccc(OCc3cccc(F)c3)c(Cl)c2)cc1 | 5.95
6 | Cc1ccc(Nc2ccnc(Nc3cccc(C(N)=O)c3)n2)cc1O | 78.3
7 | CCCN1CCCC(c2ccc(Nc3nc(Nc4cc(F)ccc4C(N)=O)c4cc[nH]c4n3)c(OC)c2)C1 (stereo unspecified) | -0.17
8 | N#Cc1cccc(Nc2nccc(-c3cnn4ncccc34)n2)c1 | 14.3
9 | COc1cc(Nc2nccc(-c3cnn4ncccc34)n2)cc(OC)c1 | 17.1
10 | CS(=O)(=O)CCNCc1nc(-c2ccc3ncnc(Nc4ccc(OCc5cccc(C(F)(F)F)c5)cc4)c3c2)cs1 | 6.29
11 | Cc1ccc(O)cc1Nc1ccnc2ccc(S(C)(=O)=O)cc12 | 92.2
12 | Cc1nc(-c2ccccc2)n2nc(NCCCN3CCOCC3)ncc12 | 6.46
13 | COc1cccc(-n2ncc3c(N/N=C/c4ccc(S(C)(=O)=O)cc4)ncnc32)c1 | 56.5
14 | NC(=O)c1sc(-n2cnc3ccccc32)cc1OCc1ccccc1Br | 7.25
15 | CS(=O)(=O)Nc1cccc(-c2ccc3c(NC(=O)C4CC4)n[nH]c3c2)c1 | 1.2
16 | COc1cccc(-n2ncc3c(N/N=C/c4ccc(C)cc4)ncnc32)c1 | 14.2
